In PubChem BioAssay AID932 (The Scripps Research Institute Molecular Screening Center, 2007) one finds activation (% of control) data, which are given here for 102 compounds.

About 5,100 (2.5%) of roughly 200,000 compounds were called active. Shown is part of a subset that was picked to be rich in actives. Values without a mark were called inactive.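 How the source made its calls: active means activation above the screen-wide mean activation plus 3 SD (cut at about 130% in these data); inactive means the rest.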 Where a SMILES comes first, the peptide text is derived from it. [ ]: non-standard residue; d: D form. ξ: configuration not given here. ξM = CSCCC(N)C(=O)O

This assay in a line: STAT1 signaling activators, primary screen, cell-based, HTS, luciferase reporter (AID 932).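 Further: raw ratio to IFN-gamma control signal so 100% means no change and 0% no light.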 The following applies: NIH 3T3 STAT1-luciferase reporter, IFN-gamma, luminescence; at 5.5 µM; hits give high values; 100% = IFN-gamma alone, no compound. (In a reporter assay the amount or activity of a reporter protein is the signal.)
With `Cc1ccc(OCCOCCOc2ccc(Br)cc2/C=N\NC(=O)c2ccncc2)cc1`, the activation (% of control) was 102%.

On to `CC(C)C(=O)OCC(=O)Nc1ccc2c(c1)CCC2`, for which the activation (% of control) was 101%.

Consider `CC(C)(C)n1nc2c(c1NC(=O)c1cc3ccccc3o1)CSC2`, for which the activation (% of control) was 97.4%.

Turning to `Cc1nonc1C(=O)N/N=C/c1ccc(O)cc1`, the activation (% of control) was 135% (active).

In the case of `Cc1[nH]n(-c2ccccc2)c(=O)c1/C=N/NC(=O)c1ccoc1C`, the activation (% of control) was 155% (active).

Consider `O=C(NCc1ccccc1)C1=C[C@@H](c2ccc(C(F)(F)F)cc2)C[C@@H](OCc2ccc(CO)cc2)O1`, for which the activation (% of control) was 106%.

For the compound `Cc1cc(C)nc(N/N=C/c2c(C)oc3ccccc23)n1`, the activation (% of control) is 98.5%.

As for `CNC(=O)COC(=O)c1cc(-c2ccc(OC)cc2)nc2ccccc12`, the activation (% of control) is 99.7%.

Take `Cc1cc(/C=N/NC(=O)c2cccnc2)c(C)n1CC(C)C`: the activation (% of control) was 139% (active).

With `Cc1c(/C=N/N2C(=O)C3C4C=CC(C4)C3C2=O)c2ccccc2n1C` (configuration not stated), the activation (% of control) is 90.4%.

On to `COc1ccc(CCNC(=O)COC(=O)/C=C/c2cccs2)cc1OC`, for which the activation (% of control) was 90.8%.

As to `O=C(O)Cc1sc(-c2ccccc2)nc1-c1cccs1`, the activation (% of control) is 108%.

With `CCCC(=O)N1c2ccc(-c3csc(N)n3)cc2CC1C` (configuration not stated), the activation (% of control) was 150% (active).

Turning to `COc1cccc(-c2nc3cc(C)ccc3o2)c1`, the activation (% of control) was 106%.

Consider `CC(=O)c1ccc(NC(=O)c2ccc3c(Cl)c4c(nc3c2)CCCC4)cc1`, for which the activation (% of control) was 113%.

In the case of `O=C(NCc1cccnc1)c1cccc(-c2cc3ccccc3oc2=O)c1`, the activation (% of control) is 97.6%.

Turning to `c1ccc(Nc2nc(-c3ccncc3)cs2)nc1`, the activation (% of control) is 193% (active).

For the compound `Cc1ccc(C(=O)/C=C/Nc2ccc(S(=O)(=O)Nc3onc(C)c3C)cc2)cc1`, the activation (% of control) is 142% (active).

In the case of `Nc1nc(NCCCN2CCOCC2)nc(Nc2ccccc2)c1[N+](=O)[O-]`, the activation (% of control) was 103%.

As for `c1ccc(CN=C2Nc3ccccc3CS2)nc1`, the activation (% of control) is 135% (active).

Take `COc1cccc(C(=O)NNC(=O)c2ccccc2Br)c1`: the activation (% of control) was 98.2%.

`O=C(Nc1cccc(F)c1)c1coc(=O)c(Br)c1`: the activation (% of control) is 89.3%.

As for `COc1ccc(NC(=O)/C(Cl)=C(/Cl)S(=O)Cc2ccc(C)cc2)cn1` (configuration not stated), the activation (% of control) was 222% (active).

As to `CCn1c(CSCc2c(Cl)cccc2Cl)n[nH]c1=S`, the activation (% of control) was 98.8%.

Consider `CN(c1ccc(C(=O)NCc2ccccn2)cc1)S(C)(=O)=O`, for which the activation (% of control) is 106%.

Consider `CC(C)CNC(=S)NC(=O)c1ccc(Cl)cc1`, for which the activation (% of control) is 136% (active).

For the compound `CN(NC(=O)C1CC(=O)N(c2ccccc2)C1)C1=NS(=O)(=O)c2ccccc21` (configuration not stated), the activation (% of control) is 97.3%.

Take `CSc1ncccc1C(=O)Nc1nc2ccc(F)cc2s1`: the activation (% of control) was 123%.

As for `Cc1ccc(S(=O)(=O)Nc2nc(C)cc(N/N=C/c3ccc(O)cc3)n2)cc1`, the activation (% of control) was 95.6%.

On to `O=C(Nc1ccc2c(c1)OCCO2)c1ccc(Cl)c(S(=O)(=O)N2CCCCC2)c1`, for which the activation (% of control) is 96.8%.

As for `Cn1c(=NC(=O)C2CC2)sc2cc(F)cc(F)c21`, the activation (% of control) was 108%.

Turning to `N#C/C(=C1\CCCN1)c1nc(-c2ccccc2)cs1`, the activation (% of control) was 105%.

As to `O=C(COC(=O)Cn1cnc2ccccc21)Nc1cccc2c1C(=O)c1ccccc1C2=O`, the activation (% of control) is 104%.

As for `CCC(=O)Nc1cccc(NC(=O)c2cccnc2)c1`, the activation (% of control) is 98.6%.

For `Cc1ccc(NC(=O)CSc2nnc(COc3ccccc3C)o2)cc1`, the activation (% of control) was 103%.

Turning to `CCOC(=O)NC(=O)C(=CNc1cccc(OC)c1)C(=O)NC(=O)OCC`, the activation (% of control) is 93.9%.

On to `Clc1ccc(-c2ncc3ccccn23)c(Cl)c1`, for which the activation (% of control) is 112%.

`Fc1cc(F)c2nc(N3CCOCC3)sc2c1`: the activation (% of control) was 122%.

For `COc1ccc(-n2ncc3c(N4CCCc5ccccc54)ncnc32)cc1`, the activation (% of control) is 187% (active).

Consider `CC1CCCN(c2ccc(C(=O)NCCc3ccccc3)cn2)C1` (configuration not stated), for which the activation (% of control) was 147% (active).

Take `CCC(=O)Nc1ccc(C(=O)Nc2cc(C)on2)cc1`: the activation (% of control) was 107%.

In the case of `O=C(CSc1nnc(C2CC2)n1Cc1ccccc1)Nc1cccnc1Cl`, the activation (% of control) was 96.9%.

As to `Cc1csc(NC(=O)Nc2ccccc2[N+](=O)[O-])n1`, the activation (% of control) was 133% (active).

Regarding `COc1ccc(C2CC(c3cccs3)=Nc3ccccc3S2)cc1OC` (configuration not stated), the activation (% of control) was 106%.

For `CCN(CC)N=Nc1cccc(NC(C)=O)c1`, the activation (% of control) is 88.6%.

For `CSc1nc2ccc(NC(=O)c3c(F)cccc3F)cc2s1`, the activation (% of control) is 145% (active).

As to `O=C(Nc1nc2ccc(S(=O)(=O)N3CCCC3)cc2s1)C1CCCO1` (configuration not stated), the activation (% of control) was 95.5%.

With `O=C(CSc1cccc[n+]1[O-])NCCCc1ccccc1`, the activation (% of control) is 91.9%.

Consider `CCOc1nc(-c2ccc(OC)cc2)ccc1-c1noc(-c2cc(OC)c(OC)c(OC)c2)n1`, for which the activation (% of control) is 102%.

Take `Cc1noc(C)c1/C=N/Nc1ccc2ccccc2n1`: the activation (% of control) is 157% (active).

With `CNC(=O)/C(C#N)=C/c1c(F)cccc1Cl`, the activation (% of control) is 82.9%.

Turning to `Cc1ncc(CC(=O)n2cc(C(=O)c3cc(Cl)ccc3O)cn2)s1`, the activation (% of control) was 103%.

Consider `S=C(NCCc1ccccc1)N1CCCCC1`, for which the activation (% of control) was 122%.

Turning to `CCN(CCn1cccn1)Cc1cn[nH]c1-c1ccc(OC)cc1F`, the activation (% of control) was 89%.

Take `Cc1ccc(-c2nn(-c3ccccc3)cc2C(=O)Nc2cccc(S(=O)(=O)N3CCOCC3)c2)cc1`: the activation (% of control) is 102%.

As for `NC(N)=N/N=C/c1ccc(Cl)c([N+](=O)[O-])c1`, the activation (% of control) is 93.6%.

With `CCOC(=O)C1(CCOc2ccccc2)CCN(C(=O)c2cncs2)CC1`, the activation (% of control) was 99.2%.

On to `O=C(N/N=C/c1ccc2c(c1)OCO2)c1ccc(Cn2cc([N+](=O)[O-])cn2)o1`, for which the activation (% of control) is 109%.

For the compound `Cc1ccc(C(=O)N/C(=C/c2cccs2)C(=O)NCC2CCCO2)cc1` (configuration not stated), the activation (% of control) was 99.5%.

`COCCn1c(N)c(N(Cc2ccccc2)C(=O)C2CCCCC2)c(=O)[nH]c1=O`: the activation (% of control) is 98%.

As for `O=C(c1ccc(Cl)cc1)c1cnc(Nc2ccccc2)s1`, the activation (% of control) is 119%.

As for `N#CC(=C1CCCC1)c1nc(-c2ccc(Cl)cc2)cs1`, the activation (% of control) was 110%.

On to `O=C(N1CCCC1)C12CC3CC(C1)CC(C(=O)N1CCCC1)(C3)C2`, for which the activation (% of control) is 99.8%.

As for `COCCCNC(=S)N(Cc1ccccc1)Cc1ccc(F)cc1`, the activation (% of control) is 90%.

Consider `N/C(=N\OC(=O)/C=C/c1ccccc1)c1ccc(Br)cc1`, for which the activation (% of control) was 98.9%.

On to `O=C(CSc1nnc(-c2cnccn2)n1Cc1ccco1)c1ccc(Cl)c(Cl)c1`, for which the activation (% of control) was 94.7%.

Regarding `O=C1C(C=NCC2CCCO2)=C(O)c2ccccc21` (configuration not stated), the activation (% of control) was 137% (active).

For `O=C(Cc1c(F)cccc1Cl)Nc1ccc(-n2cnnn2)cc1`, the activation (% of control) was 98.6%.

Take `c1ccc(CN2CCC(N=C3NN=C(c4ccc5c(c4)OCCO5)CS3)CC2)cc1`: the activation (% of control) is 114%.

Turning to `O=C(Nc1ccc2c(c1)OCCO2)C1CCCN(c2ncccn2)C1` (configuration not stated), the activation (% of control) is 143% (active).

For `COc1ccccc1-c1nc(SC)n[nH]1`, the activation (% of control) was 103%.

As to `Cc1cc(-c2n[nH]c(=S)n2-c2ccc(C)c(C)c2)no1`, the activation (% of control) was 90.1%.

Regarding `Cc1c(C(N)=O)sc2ncn(CCOc3ccccc3)c(=O)c12`, the activation (% of control) is 116%.

Turning to `COc1ccccc1NC(=O)C1=C(C)NC(=O)NC1c1ccc(C)s1` (configuration not stated), the activation (% of control) was 99.8%.

Consider `CCS(=O)(=O)n1nc(-c2ccccc2)nc1SCc1ccccc1`, for which the activation (% of control) is 130% (active).

As to `CCn1c(C)nc2cc(C(=O)NNS(=O)(=O)c3ccc(C)cc3C)ccc21`, the activation (% of control) was 95%.

On to `Cc1nc(N2CCOCC2)nc2c1CCCC2`, for which the activation (% of control) is 98.4%.

For `O=C(C1CCN(C2CCN(Cc3ccc4cc(F)ccc4n3)CC2)CC1)N1CCCC1`, the activation (% of control) is 98.4%.

Regarding `N/C(=N\OC(=O)c1ccc2c(c1)OCO2)c1ccc(Br)cc1`, the activation (% of control) is 144% (active).

Regarding `COc1cc(OC)c(C(=O)OCC(=O)N2CC(=O)Nc3ccccc32)cc1OC`, the activation (% of control) was 97%.

`O=C(CSc1ccsc1[N+](=O)[O-])N1CCCCC1`: the activation (% of control) is 94.8%.

With `COc1cc(NC(=O)CSc2nnc3ccc(-c4ccncc4)nn23)cc(OC)c1`, the activation (% of control) was 104%.

With `CN(Cc1ccccc1)C(=O)CCc1ccccc1`, the activation (% of control) was 104%.

As for `O=C(Nc1cc2ccccc2oc1=O)C1CCCCC1`, the activation (% of control) was 149% (active).

Consider `O=C(O)/C=C\C(=O)Nc1ccc(OCc2ccccc2)cc1`, for which the activation (% of control) was 120%.

As to `Cc1ccc(C)c(NC(=S)NNC(=O)c2csc(C)c2)c1`, the activation (% of control) is 97.8%.

As to `O=C(NC1=NCCS1)[C@H](Cc1ccccc1)N1C(=O)c2ccccc2C1=O`, the activation (% of control) was 107%.

In the case of `COc1ccc(-c2csc(Cc3nc(O)cs3)n2)cc1`, the activation (% of control) is 221% (active).

`COc1ccc(/C=N/NC(=O)C(C)N(c2ccc(OC)cc2)S(C)(=O)=O)cc1` (configuration not stated): the activation (% of control) is 100%.

Regarding `COC(=O)CNC(=O)C(CCSC)NC(C)=O` (configuration not stated) (Ac-[ξM]-Gly-OMe), the activation (% of control) is 99.5%.

For `CC(=O)Cc1nsc(NC(=O)c2csc3c2CCCC3)n1`, the activation (% of control) is 102%.

Consider `Cc1cc(C)c2nc(NC(=O)c3ccc4c(c3)OCO4)sc2c1`, for which the activation (% of control) was 98.5%.

Turning to `COC(=O)CSc1nc(C)c2ccc(OC)cc2n1`, the activation (% of control) was 108%.

On to `Clc1ccc(-c2cc(C3CCNCC3)[nH]n2)c(Cl)c1`, for which the activation (% of control) was 135% (active).

With `O=C(OCC#CCSc1nnc(-c2ccncc2)o1)c1sc2ccccc2c1Cl`, the activation (% of control) is 100%.

As for `COC(=O)Nc1nc2ccc(Sc3ccccc3)cc2[nH]1`, the activation (% of control) is 135% (active).

As for `CC(=O)c1cnc(SCCN2C(=O)c3ccccc3C2=O)nc1C`, the activation (% of control) was 95.5%.

Regarding `COc1ccc(-c2nc(-c3ccccc3)no2)c(OC)c1`, the activation (% of control) was 43.8%.

On to `O=C(Nc1ccc(Sc2ccc(Br)cc2)cc1)c1ccco1`, for which the activation (% of control) was 93.9%.

On to `Cc1ccccc1CC1(CO)CCCN(C(=O)c2cc(-c3ccccc3)no2)C1` (configuration not stated), for which the activation (% of control) was 104%.

As to `C/C(=N\Nc1ncc(Cl)cc1Cl)c1ccc(S(=O)(=O)NCc2ccco2)cc1`, the activation (% of control) is 131% (active).

`CC(=C/c1ccccc1)/C=N/NC(=O)c1cc(C)oc1C`: the activation (% of control) is 117%.
